Compound activity as filed in PubChem BioAssay.
Compounds with a hit are over-represented: about 10% of the library has one in this group of screens.
L major viab: inhibitors of Leishmania major promastigote growth | hit rate 9% among 200,000 | inhibition, % at 10 µM | Leishmania major promastigotes, resazurin fluorescence viability; in the data active = inhibition above about 50%;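 also: promastigotes grown with compound for 44 hours at 28 °C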
p97 inhibitor: blocks human p97 ATPase activity. recombinant p97 ATPase, Kinase-Glo ATP luminescence, 3 h. AID 1481. P55072. hit rate 0.42% among 220,000. inhibition, % at 8 µM; in the data active = inhibition above about 15%
Target sequence (P55072 whole entry, looked up): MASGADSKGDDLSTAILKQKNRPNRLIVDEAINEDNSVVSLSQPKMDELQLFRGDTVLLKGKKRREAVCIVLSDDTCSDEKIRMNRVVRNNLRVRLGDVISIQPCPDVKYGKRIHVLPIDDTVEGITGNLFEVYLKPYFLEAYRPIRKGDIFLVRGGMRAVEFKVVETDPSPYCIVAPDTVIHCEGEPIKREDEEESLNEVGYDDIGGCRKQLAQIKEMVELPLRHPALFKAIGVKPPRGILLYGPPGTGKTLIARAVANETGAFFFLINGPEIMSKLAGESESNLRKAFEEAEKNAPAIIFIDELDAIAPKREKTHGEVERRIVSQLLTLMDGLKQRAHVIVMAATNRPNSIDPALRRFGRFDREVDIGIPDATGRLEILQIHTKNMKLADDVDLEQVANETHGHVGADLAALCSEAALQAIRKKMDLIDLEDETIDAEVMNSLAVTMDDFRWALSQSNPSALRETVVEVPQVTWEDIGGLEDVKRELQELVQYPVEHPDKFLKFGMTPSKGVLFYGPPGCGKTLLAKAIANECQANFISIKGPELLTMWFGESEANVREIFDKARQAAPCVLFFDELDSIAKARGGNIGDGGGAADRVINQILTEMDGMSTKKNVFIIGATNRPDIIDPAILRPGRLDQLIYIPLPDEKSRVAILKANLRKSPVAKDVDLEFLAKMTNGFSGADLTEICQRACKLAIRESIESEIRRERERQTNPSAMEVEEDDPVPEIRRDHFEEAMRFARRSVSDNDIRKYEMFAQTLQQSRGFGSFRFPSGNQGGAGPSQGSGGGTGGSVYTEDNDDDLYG
ROMK primary: modulates human ROMK potassium channel activity | hit rate 2% among 130,000 | P48048 | B-score at 10 µM | Tet-inducible ROMK, thallium flux fluorescence; actives lie on both sides;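 active = signal ratio slope over the read window, or its plate-corrected B-score, at least 3 SD from the plate mean, either direction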;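 also: B-score of the F/F0 ratio slope over 7 to 12 s after thallium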
bCat KO growth: beta-catenin-lacking colon tumor cell growth suppression; AID 818; hit rate 1.5% among 140,000; viability, % at 10 µM; HCT116 beta-catenin knockout viability, CellTiter-Glo, 60 h; active compounds read low;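 active = viability at or under a set limit, the compound median less 4 SD, cut at about 6% in these data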
INS promoter inh: TRM-6 insulin promoter activity inhibition | AID 1273 | TRM-6 cells (human fetal islet line), insulin promoter-eGFP reporter, imaging; reporter expression induced with tamoxifen | hit rate 0.9% among 130,000 | inhibition, % at 2 µM;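 active = inhibition above the mean plus 3 SD, with well images judged a real hit on visual review, cut at about 60% in these data, passing the limit was not always enough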
HCT116 PTEN-null: growth suppressors of cells with PTEN tumor suppressor deletion; viability, % at 10 µM; hit rate 1.2% among 140,000; HCT116 PTEN-null viability, CellTiter-Glo, 60 h; active compounds read low;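 active = viability at or below a set limit, 4 SD under the median of all tested compounds, cut at about 3.7% in these data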;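 also: PTEN knockout HCT116 line with beta catenin targeted HCT116 as companion control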
Hits are given with their value; . = inactive; / = no result shown.

SMILES	L major viab	p97 inhibitor	ROMK primary	bCat KO growth	INS promoter inh	HCT116 PTEN-null
COCCn1nnnc1C(CC(C)C)N1CCN(c2nc3ccccc3s2)CC1 (stereo unspecified)	.	.	.	/	/	/
CC1=NN(c2ccccc2)C(=O)/C1=C\c1ccc(Br)s1	54	.	.	.	/	.
COCCn1c(N)c(C(=O)NCc2cccs2)c2nc3ccccc3nc21	.	.	/	.	.	.
CC1CC(C)CN(CCOCCSc2ccc(Cl)cc2)C1 (stereo unspecified)	91	.	.	/	.	/
CCOC(=O)CSc1cc(C)c(C#N)c2nc3ccccc3n12	.	.	.	/	/	/
Cc1ccc(C(=O)NC(=S)NNC(=O)COc2ccccc2C)cc1	.	.	3	/	/	/
Cc1cc(C(=O)COC(=O)c2ccc(Br)o2)c(C)n1C	.	.	.	/	.	/
Cc1ccc(N(C)C(=O)c2ccc(CNc3c(N4CCC(C)CC4)c(=O)c3=O)cc2)cc1	/	.	.	/	/	/
Cc1ccc(C)c(OCC(O)CN2CCN(CCN3C(=O)c4cccc5cccc(c45)C3=O)CC2)c1 (stereo unspecified)	100	.	.	1.1	.	1.2
CCCS(=O)(=O)Nc1ccc2cn[nH]c2c1	.	.	.	/	/	/
O=C(CC(c1ccccc1)c1ccccc1O)NCc1ccccc1Cl (stereo unspecified)	51	.	.	.	.	.
CCN(CC)S(=O)(=O)c1ccc(C(=O)NCC(c2ccc(OC)cc2)N2CCOCC2)cc1 (stereo unspecified)	.	.	.	/	.	/
CC(C)(C)c1ccc(/C=N/NC(=S)Nc2cccnc2)cc1	.	.	.	/	/	/
CC(C)[C@H](NC(=O)c1ccccc1)C(=O)OCC(=O)NCCC1=CCCCC1	59.0	.	/	.	.	.
COCCNC(=O)/C(C#N)=C/c1ccc(C(=O)O)cc1	.	.	.	/	/	/
O=S(=O)(c1ccc(OCC(O)CN2CCCCC2)cc1)N1CCOCC1 (stereo unspecified)	.	.	.	.	.	.
COc1ccc(CNC(=O)c2cc3c(=O)n4ccccc4nc3n(Cc3ccco3)c2=N)cc1	.	34.9	/	/	.	/
COC(=O)c1ccc(NC(=O)CNc2ccccc2)cc1	76	.	.	/	/	/
Cc1ccc(-c2nn(-c3ccccc3)cc2C(N)=O)o1	.	.	.	/	/	/
CN(C)CCC(=O)c1ccc2c(c1)OCO2	98	.	.	.	82	.
COc1ccc(/C=N/N2C(=O)C3C4C=CC(CC4)C3C2=O)c(OC)c1 (stereo unspecified)	.	.	.	/	.	/
O=C(Nc1ccc(Oc2ccc(NC(=O)c3ccco3)c(NC(=O)c3ccco3)c2)cc1)c1ccco1	98	.	/	.	.	.
COc1ccc(C(CC(=O)O)NC(=O)COc2cc(C)ccc2C)cc1OC (stereo unspecified)	.	.	.	/	.	/
C/C(CC(=O)NCc1ccccc1)=N\NC(N)=S	.	.	.	/	/	/
Clc1cccc(/C=N\Nc2nccs2)c1	.	.	.	.	.	.
SMILES	L major viab	p97 inhibitor	ROMK primary	bCat KO growth	INS promoter inh	HCT116 PTEN-null
Cc1cc2nc(N=C(N)N)nc(C)c2cc1C	100	.	.	/	/	/
Oc1ccc(O)c(Cc2nc3ccccc3s2)c1	.	15	.	/	.	/
COc1ccc(Nc2nc(N3CCCCC3)nc3ccccc23)c(OC)c1	97	.	/	.	.	.
COC(=O)c1sc(N)c(C(=O)OC)c1COC(=O)C1CC(=O)N(Cc2ccco2)C1 (stereo unspecified)	51	.	/	.	.	.
CCN(C(=O)COc1ccc(C)nc1[N+](=O)[O-])C1CCS(=O)(=O)C1 (stereo unspecified)	51	.	.	.	.	.
O=C1CC(c2ccco2)Cc2nc(N3CCN(Cc4ccc5c(c4)OCO5)CC3)ncc21 (stereo unspecified)	75	.	/	.	.	.
N#Cc1c(N)nc2c(c1-c1ccccc1)CCC2	.	.	.	/	.	/
COc1ccc(C(c2nnnn2C2CCCC2)N2CCC(C)CC2)cc1 (stereo unspecified)	90	.	/	.	/	.
CSc1nc2ccccc2cc1/C=C(\C#N)c1ccc(Cl)c(Cl)c1	.	.	/	1.9	.	2.4
Cc1ccc(S(=O)(=O)N2CCC(CN3C(=O)c4cccc5cccc(c45)C3=O)CC2)cc1	95	.	/	.	.	.
CCOC(=O)c1c(/N=C/c2ccc(OC)cc2O)sc2c1CCN(C)C2	/	.	/	/	/	/
COC(=O)Cc1ccc(NC(=S)NCCSc2ccc(Cl)cc2)cc1	/	.	/	/	/	/
CCN(CC)S(=O)(=O)c1cccc(NC(=O)CNC2CCCCCC2)c1	/	.	.	/	/	/
O=C(/C=C/Sc1ccccc1)c1ccccc1	58.5	.	.	2.1	.	1.4
Cc1c(NC(=O)OCCNC(=O)COc2c(Cl)cccc2Cl)sc(=S)n1C	.	.	/	.	.	.
C=CCn1c(=O)c2ccccc2n2c(SCC(=O)Nc3sc(C)c(CC)c3C(=O)OCC)nnc12	71	.	/	.	.	.
CCC(CC)c1nnc(NC(=O)c2ccc3ccccc3n2)s1	78	.	/	.	.	.
COc1ccccc1CN1C[C@@H]2C[C@@H](c3cccc(C)c3)N3CCC[C@@]23C1=O	.	.	.	/	/	/
O=C(C[n+]1cc(-c2ccc(F)cc2)n2c1CCC2)Nc1nc(-c2ccccc2)cs1	81	.	.	.	.	.
Cc1cccc(NC(=O)COc2ccc(/C=N\n3cnnc3)cc2)c1	.	.	.	.	.	.
O=C(NCC(=O)N(c1ccccc1)C(C(=O)NC1CCCCC1)c1cccnc1)c1cccs1 (stereo unspecified)	.	.	.	/	/	/
Cc1c(C=O)c(Cl)n(C)c(=O)c1C#N	.	.	.	/	/	/
CCN(CC)C1=C(Cl)C(=O)C(Cl)C12OCCO2 (stereo unspecified)	/	.	/	/	/	/
COc1ccccc1NC(=O)CN1CCN(C2c3ccccc3-c3ccccc32)CC1	58	.	.	.	.	.
CC1=C(C(=O)Nc2ccccc2)C(c2ccc(C)o2)n2c(s/c(=C/c3ccccc3)c2=O)=N1 (stereo unspecified)	95.4	.	.	.	.	.
SMILES	L major viab	p97 inhibitor	ROMK primary	bCat KO growth	INS promoter inh	HCT116 PTEN-null
Cc1ccc(S(=O)(=O)N(C)Cc2ccc(C(=O)N/N=C/c3ccc(OC(F)F)cc3OC(F)F)cc2)cc1	55.1	.	.	.	.	.
CCOC(=O)C1=C(COC(=O)C2(C)CC2(Cl)Cl)NC(=O)NC1c1ccccc1 (stereo unspecified)	.	.	.	/	/	/
COc1cc(S(=O)(=O)N(Cc2cccnc2)Cc2ccco2)ccc1-n1cnnn1	.	.	/	.	.	.
Cc1ccccc1C(=O)NNC(=S)NC(=O)c1ccc(Cl)cc1Cl	.	.	4.9	.	.	.
COc1cc(/C=N/Nc2ccc(F)cc2F)cc(OC)c1O	67.9	.	/	.	.	.
Cc1ccc(CC(=O)Nc2ccccc2N2CCOCC2)cc1C	.	.	.	.	.	.
Nc1nc(-c2ccco2)c(-c2ccco2)s1	.	20	/	.	.	.
